Results reported in PubChem BioAssay (NCI).
The panel holds about 79,000 compounds, 15% with a hit somewhere; the sample as a whole holds those more often. Unmarked numbers belong to inactive results. Active and inactive are the calls of the source. No stated cut-off is given here; in the data, active means growth inhibition above about 70%; inactive means the rest.

What was measured:
[1] = NCI Yeast Anticancer Drug Screen. Data for the rad50 strain (AID 155);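 further: 0% = growth of vehicle-only cultures of the same strain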; conditions: S. cerevisiae rad50 strain growth inhibition; at 50.0 µM; hits give high values
Summary of the method: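 Genetically altered yeast (DNA repair pathway); compound treatment; growth inhibition vs vehicle ctrl.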

[2] = NCI Yeast Anticancer Drug Screen. Data for the mec2-1 strain (AID 157); conditions: S. cerevisiae mec2-1 strain, at 50.0 µM, hits give high values
Summary of the method: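 Using mec2-1 yeast: add compound, measure growth, express inhibition versus vehicle-treated cultures.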

[3] = NCI Yeast Anticancer Drug Screen. Data for the sgs1 mgt1 strain (AID 161);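 further: 0% = growth of cultures given vehicle only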; conditions: S. cerevisiae sgs1 mgt1 strain, at 50.0 µM, hits give high values
Summary of the method: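 Percent growth inhibition was derived by comparing compound-exposed mutant yeast with vehicle-exposed cultures. The strain carries alterations in DNA damage repair.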

[4] = NCI Yeast Anticancer Drug Screen. Data for the cln2 rad14 strain (AID 165);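 further: 0% = growth equal to vehicle treated cultures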; conditions: S. cerevisiae cln2 rad14 strain, at 50.0 µM, hits give high values
Summary of the method: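 Yeast strain cln2 rad14, bearing defects in cell cycle control and DNA repair, serves as the test system; values reflect growth inhibition compared with vehicle.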

[5] = NCI Yeast Anticancer Drug Screen. Data for the bub3 strain (AID 167); conditions: S. cerevisiae bub3 mutant strain, at 50.0 µM, hits give high values
Summary of the method: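 Yeast carrying a defined mutation is treated with each compound, and growth is compared with that of vehicle-exposed cells to give inhibition.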

[6] = NCI Yeast Anticancer Drug Screen. Data for the mlh1 rad18 strain (AID 175); conditions: S. cerevisiae mlh1 rad18 strain growth inhibition; at 50.0 µM; hits give high values
Summary of the method: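 Steps: expose repair-defective yeast to compound; measure growth; express inhibition against vehicle-treated controls.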

Compound	growth inhibition [1]	growth inhibition [2]	growth inhibition [3]	growth inhibition [4]	growth inhibition [5]	growth inhibition [6]
COC(=O)C(Br)(C(=O)OC)C(c1ccccc1)c1ccccc1	38.1%	41.3%	72.3% (active)	26.2%	41.8%	37.3%
CCOC(=O)CC1C(O)C(=O)N(C)C1c1ccccc1 (stereo not given)	21%	-8.05%	1.75%	42.3%	9%	-50.4%
O=C(NCCCC1NC(=O)/C(=C(O)/C=C/C=C/c2ccccc2)C1=O)OCc1ccccc1 (stereo not given)	38.4%	-1.65%	17.1%	-2.75%	0.25%	21.8%
S=C(Nc1c2c(nc3ccccc13)CCCC2)Nc1c2c(nc3ccccc13)CCCC2	-14.9%	9.55%	-0.3%	9.8%	-17.9%	12%
Cc1cccc(C(C)(C)C)c1NC(=O)C(=O)C(C(=O)/C=C\c1ccccc1)C1OC(=O)c2ccccc21 (stereo not given)	7.4%	-4.95%	12.3%	30.4%	13.8%	6.1%
CN/N=C(/CC(=O)c1sc(NNC(C)=O)nc1C)C(=O)Nc1ccc(OC)cc1OC	15.7%	-14.5%	3.2%	15.4%	15%	-2.15%
COc1ccc(OC)c(C2SCC(=O)N2c2nncs2)c1 (stereo not given)	-19.8%	6%	15.2%	-17.6%	-8.7%	2.2%
Cc1ccc2oc(=O)cc(CC(=O)O)c2c1	-6%	-8.3%	-10.4%	12.1%	-10.7%	-7.9%
CC(CCc1cccc2ccccc12)C(=O)O (stereo not given)	29.6%	30.4%	28.9%	26.1%	30.3%	43.3%
OC1OC(CCl)C(Cl)C(O)C1O (stereo not given)	0.55%	-2.95%	9.9%	-11%	-18.9%	-16.6%
Brc1ccc(C=C2c3ccccc3-c3ccccc32)cc1	-11.1%	-8%	-16.4%	6.85%	7.65%	1.95%
CN(CCO)c1nc2c(c(=O)[nH]1)CCC2	-3.55%	-21.8%	-43%	-5.25%	-19.4%	-21.8%
CSc1ncc2c(n1)-c1ccccc1OC2N1CCOCC1 (stereo not given)	-4.95%	8.1%	-1.65%	-9.55%	-18.4%	40.7%
COC1(OC)c2no[n+]([O-])c2CCC1O (stereo not given)	-6.6%	-17.4%	-24.1%	10%	4%	-4.45%
O=C(O)c1c(Br)c(Br)c(Br)c(Br)c1C(=O)Nc1ccc(Br)cc1	2.25%	-1.3%	5.8%	-8.6%	2.75%	33.2%
CC1(O)c2ccccc2-c2c1n([O-])c1ccccc1[n+]2=O (stereo not given)	7.9%	-6.2%	12.2%	-43.9%	-1.8%	3.9%
OCCO	-26.4%	-24.1%	-49.3%	-31.6%	-32%	-30.6%
COc1cc(NS(=O)(=O)c2ccccc2)ccc1C	27.6%	-20.3%	14.7%	12.3%	22.4%	24.9%
O=C(CCSC(=S)Nc1ccc(Cl)cc1)NNc1ccccc1	1.8%	-25.1%	-0.65%	-30.4%	6.6%	18.2%
CSc1ccccc1N1C(=O)CSC1=S	-7.8%	4.4%	41.5%	19.1%	-4.1%	22.2%
